# Measurements published in PubChem BioAssay AID1259240 (Keith Lab, Institute of Cancer Science, University of …, 2017).
# Active and inactive are the calls of the source. Cut-off read from the data, not from the text of the source: active = fold change mostly below about -2 (no sharp cut-off); inactive = mostly above about -1.8.
# Test: TERT promoter activity modulators, primary screen, cell-based, luciferase reporter, human (AID 1259240)
# Details: A2780 TERT promoter luciferase reporter, 16 h; at 20 µM, fold versus average of vehicle-only wells
Structure (SMILES),fold change,outcome
CCCn1c(OC)nc2c1c(=O)n(C)c(=O)n2C,-1.58 (inactive),
Cn1c(SCC(=O)N2CCOCC2)nnc1-c1c[nH]c2ccccc12,,inactive
Cc1cc(NC(=O)CSc2nnc(Cc3cc(=O)[nH]c(=O)[nH]3)n2-c2ccccc2)no1,-1.88 (inactive),
CCCc1nc2ccccc2c2nc(N)nn12,-2.02 (active),
CCOC(=O)C1CCN(c2c(N(C)C3CCCCC3)c(=O)c2=O)CC1,1.32 (inactive),
CC1=C(C(N)=O)C(c2ccc(Br)cc2)n2nc(CCCO)nc2N1 (stereo not given),,inactive
O=C(c1ccc(CSCc2ccccc2F)o1)N1CCN(c2ccc(N3CCOCC3)nn2)CC1,1.7 (inactive),
COCCNC(=O)CCSc1nc(-c2ccc3c(c2)OCO3)cc(C(F)(F)F)n1,-1.36 (inactive),
CCCN1C(=O)C2(/C(=C(/O)c3ccc(C)cc3)C(=O)C(=O)N2CCOC)c2ccccc21 (stereo not given),1.26 (inactive),
CCOC(=O)C1CCN(c2c(N3CCC(C(=O)OCC)CC3)c(=O)c2=O)CC1,1.06 (inactive),
CC1=C(C(N)=O)C(c2ccc(O)cc2)n2nc(CCCO)nc2N1 (stereo not given),,inactive
Cc1nc2ncccn2c1-c1csc(Nc2ccc(Cl)cc2)n1,-2.31 (active),
CCc1nc2ccccc2n1CC(O)COc1cccc(OC)c1 (stereo not given),1.45 (inactive),
CCc1ccc2c(c1)c1n[nH]c(=S)nc1n2C,-1.88 (inactive),
C=CCN1CN=C(NS(=O)(=O)c2ccc(C)cc2)NC1,-1.75 (inactive),
O=C(CN1C(=O)C2(OCCO2)c2ccccc21)c1ccc(F)cc1,1.12 (inactive),
Clc1ccc(-c2nnn3c2nc(NCC2CCCO2)c2ccccc23)cc1 (stereo not given),-1.11 (inactive),
O=C(Nc1nccs1)c1cc2ccccc2c(=O)s1,-1.86 (inactive),
COc1ccc(-c2noc(-c3ccc(Cl)cc3)n2)cc1OC,-4.04 (active),
CCOC(=O)N1CCC(Nc2c(N(CC)CC)c(=O)c2=O)CC1,1.22 (inactive),

Structure (SMILES),fold change,outcome
CCOC(=O)Cn1c(=O)oc2cc(S(=O)(=O)N3CCCC3)ccc21,-1.16 (inactive),
Cc1ccc2nc(N3CCOCC3)c3nncn3c2c1,1.35 (inactive),
Cc1nc2sccn2c1-c1csc(Nc2ccc(O)cc2)n1,-1.8 (inactive),
CCOC(=O)C1CCCN(c2c(N3CC(C)CC(C)C3)c(=O)c2=O)C1 (stereo not given),-1.11 (inactive),
O=C(O)c1c2c(nc3ccc(S(=O)(=O)N4CCC(C(=O)N5CCCCCC5)CC4)cc13)CCCC2,1.03 (inactive),
Cc1ccc(CN2C(=O)C(C(C)C(=O)NCC3CCCO3)Sc3ccccc32)cc1 (stereo not given),-1.61 (inactive),
C1=C(CCNc2nnc(Cc3cccnc3)c3ccccc23)CCCC1,-1.15 (inactive),
COc1ccccc1/C=c1\sc2nc(-c3cc(OC)c(OC)c(OC)c3)nn2c1=O,-1.32 (inactive),
COc1ccc(OC)c(NC(=O)CSc2nc(-c3cccs3)nc3c2c(=O)n(C)c(=O)n3C)c1,1.71 (inactive),
O=C1Nc2ccccc2/C1=C\c1cn(CC(=O)N2CCCC2)c2ccccc12,1.66 (inactive),
COC(=O)CCn1nc(-c2ccc(Cl)cc2)c2ccccc2c1=O,-1.07 (inactive),
CN1C(C(=O)c2ccccc2)=C(OC(=O)c2ccc(F)cc2)c2ccccc2S1(=O)=O,1.16 (inactive),
COc1ccc2[nH]cc(S(=O)(=O)c3ccc(C)cc3)c(=O)c2c1,1.08 (inactive),
Cc1ccc2nc(Cl)c3nncn3c2c1,1.44 (inactive),
CN1CCN(C(=O)c2cc3c(=O)[nH]c4ccccc4c3n2C)CC1,-1.19 (inactive),
CCCCCn1c(=O)[nH]c2c(c1=O)CCC2,-1.18 (inactive),
CCOC(=O)C1CCN(c2cc(C)c(C#N)c3nc4ccccc4n23)CC1,-2.16 (active),
CCOC(=O)C1CCCN(c2c(N3CCN(c4ccc(F)cc4)CC3)c(=O)c2=O)C1 (stereo not given),-1.2 (inactive),
CCOC(=O)C(Sc1nnc(-c2c[nH]c3ccccc23)n1C)C(=O)OCC,,inactive
Cc1ccc(C)c(Nc2nc3ccccc3n3nnnc23)c1,1.43 (inactive),
